# Measurements from PubChem BioAssay AID1159580 (chemical genetic matrix, 2015).
# Where “and” joins values, the source holds several entries; their conditions need not be identical. Equal entries are not always repeated. The campaign covered roughly 5,500 compounds. About 2,000 (36%) were called active. About 18% were inconclusive and are not listed. Cut-off read from the data, not from the text of the source: active = normalized growth mostly below about 0.91 (no sharp cut-off); inconclusive = no clear call, values can overlap the other calls; inactive = mostly above about 0.92. Some of the results follow. Some structures have more than one record in an assay (separate samples or runs), and their calls can disagree.
# Assay: chemical genetic growth profiling, strain panel (AID 1159580);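 note: tested at 20 µM; growth read once vehicle control cultures reached saturation at 30 °C; 1 = growth at the plate median or of vehicle wells; lower values mean less growth of the strain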
# Details: S. cerevisiae deletion strains, growth OD
compound,measurement,setting,value
O=c1cc(-c2ccccc2)oc2cc(O)cc(O)c12,normalized growth,"locus YAL013W, strain DEP1, stronger effect = lower value",0.956 (inactive)
same,normalized growth,"locus YAL021C, strain ccr4, stronger effect = lower value",0.968 (inactive) and 0.933 (inactive)
same,normalized growth,"locus YAL026C, strain drs2, stronger effect = lower value",0.911 (inactive) and 0.786 (active)
same,normalized growth,"locus YAL030W, strain snc1, stronger effect = lower value",0.943 (inactive) and 0.913 (active)
same,normalized growth,"locus YBL061C, strain skt5, stronger effect = lower value",0.904 (active)
same,normalized growth,"locus YBR009C, strain hhf1, stronger effect = lower value",0.915 (inactive) and 0.773 (active)
same,normalized growth,"locus YBR021W, strain FUR4, stronger effect = lower value",1.01 (inactive)
same,normalized growth,"locus YBR023C, strain chs3, stronger effect = lower value",1.01 (inactive) and 0.851 (active)
same,normalized growth,"locus YBR171W, strain sec66, stronger effect = lower value",0.953 (inactive) and 0.858 (active)
same,normalized growth,"locus YBR229C, strain ROT2, stronger effect = lower value",0.993 (inactive)
same,normalized growth,"locus YBR231C, strain swc5, stronger effect = lower value",0.938 (inactive) and 0.875 (active)
same,normalized growth,"locus YBR279W, strain paf1, stronger effect = lower value",0.947 (inactive) and 0.922 (active)
same,normalized growth,"locus YCL011C, strain gbp2, stronger effect = lower value",0.937 (inactive) and 0.86 (active)
same,normalized growth,"locus YCL016C, strain dcc1, stronger effect = lower value",1.07 (inactive) and 0.875 (active)
same,normalized growth,"locus YCL029C, strain bik1, stronger effect = lower value",0.911 (inactive)
same,normalized growth,"locus YCL061C, strain MRC1, stronger effect = lower value",0.951 (inactive) and 0.802 (active)
same,normalized growth,"locus YCL069W, strain vba3, stronger effect = lower value",0.978 (inactive) and 0.896 (active)
same,normalized growth,"locus YCR088W, strain abp1, stronger effect = lower value",0.957 (inactive) and 0.923 (inactive)
same,normalized growth,"locus YDL005C, strain med2, stronger effect = lower value",0.961 (inactive) and 0.958 (inactive)
same,normalized growth,"locus YDL035C, strain GPR1, stronger effect = lower value",0.919 (inactive)
same,normalized growth,"locus YDL040C, strain nat1, stronger effect = lower value",1.02 (inactive) and 0.916 (active)
same,normalized growth,"locus YDL074C, strain BRE1, stronger effect = lower value",0.87 (inactive)
same,normalized growth,"locus YDL101C, strain DUN1, stronger effect = lower value",0.987 (inactive)
same,normalized growth,"locus YDL134C, strain PPH21, stronger effect = lower value",0.954 (inactive)
same,normalized growth,"locus YDL185W, strain tfp1, stronger effect = lower value",0.946 (inactive)
same,normalized growth,"locus YDL192W, strain arf1, stronger effect = lower value",0.919 (inactive)
same,normalized growth,"locus YDR001C, strain nth1, stronger effect = lower value",0.96 (inactive) and 0.917 (active)
same,normalized growth,"locus YDR069C, strain doa4, stronger effect = lower value",0.926 (inactive) and 0.919 (inactive)
same,normalized growth,"locus YDR101C, strain arx1, stronger effect = lower value",0.921 (inactive)
same,normalized growth,"locus YDR137W, strain rgp1, stronger effect = lower value",0.675 (active) and 0.533 (active)
same,normalized growth,"locus YDR150W, strain NUM1, stronger effect = lower value",0.973 (inactive)
same,normalized growth,"locus YDR159W, strain sac3, stronger effect = lower value",0.853 (active) and 0.785 (active)
same,normalized growth,"locus YDR162C, strain NBP2, stronger effect = lower value",0.92 (inactive)
same,normalized growth,"locus YDR195W, strain ref2",0.986 (inactive) and 1.15 [resistant] (active)
same,normalized growth,"locus YDR297W, strain sur2, stronger effect = lower value",0.946 (inactive) and 0.907 (active)
same,normalized growth,"locus YDR318W, strain mcm21, stronger effect = lower value",0.902 (active)
same,normalized growth,"locus YDR334W, strain swr1, stronger effect = lower value",0.954 (inactive) and 0.887 (active)
same,normalized growth,"locus YDR335W, strain msn5, stronger effect = lower value",0.957 (inactive) and 0.88 (active)
same,normalized growth,"locus YDR388W, stronger effect = lower value",0.914 (active)
same,normalized growth,"locus YDR392W, strain spt3, stronger effect = lower value",0.595 (active) and 0.401 (active)
same,normalized growth,"locus YDR502C, strain sam2, stronger effect = lower value",0.922 (inactive)
same,normalized growth,"locus YEL003W, strain gim4, stronger effect = lower value",0.952 (inactive) and 0.809 (active)
same,normalized growth,"locus YEL037C, strain rad23, stronger effect = lower value",0.941 (inactive) and 0.911 (active)
same,normalized growth,"locus YEL061C, strain CIN8 (second series), stronger effect = lower value",0.961 (inactive) and 0.888 (active)
same,normalized growth,"locus YEL061C, strain CIN8, stronger effect = lower value",0.967 (inactive)
same,normalized growth,"locus YER015W, strain faa2, stronger effect = lower value",0.936 (inactive) and 0.867 (active)
same,normalized growth,"locus YER016W, strain bim1, stronger effect = lower value",1.07 (inactive) and 0.92 (active)
same,normalized growth,"locus YER110C, stronger effect = lower value",0.945 (inactive)
same,normalized growth,"locus YER111C, strain swi4, stronger effect = lower value",0.97 (inactive) and 0.951 (inactive)
same,normalized growth,"locus YER155C, strain BEM2 (second series), stronger effect = lower value",0.686 (active) and 0.499 (active)
same,normalized growth,"locus YER155C, strain BEM2, stronger effect = lower value",0.969 (inactive)
same,normalized growth,"locus YER167W, strain BCK2, stronger effect = lower value",0.928 (inactive)
same,normalized growth,"locus YFR010W, strain ubp6, stronger effect = lower value",0.931 (inactive) and 0.919 (inactive)
same,normalized growth,"locus YGL078C, strain dbp3, stronger effect = lower value",0.957 (inactive)
same,normalized growth,"locus YGL086W, strain mad1, stronger effect = lower value",0.853 (active)
same,normalized growth,"locus YGL167C, strain pmr1, stronger effect = lower value",0.924 (inactive) and 0.87 (active)
same,normalized growth,"locus YGL173C, strain kem1, stronger effect = lower value",0.858 (active) and 0.891 (active)
same,normalized growth,"locus YGL227W, strain vid30, stronger effect = lower value",0.952 (inactive) and 0.909 (active)
same,normalized growth,"locus YGL240W, strain doc1, stronger effect = lower value",0.797 (active) and 0.631 (active)
same,normalized growth,"locus YGL248W, strain PDE1, stronger effect = lower value",0.949 (inactive)
same,normalized growth,"locus YGL253W, strain hxk2, stronger effect = lower value",0.941 (inactive) and 0.855 (active)
same,normalized growth,"locus YGR078C, strain PAC10, stronger effect = lower value",0.858 (inactive)
same,normalized growth,"locus YGR135W, strain pre9, stronger effect = lower value",0.879 (active)
same,normalized growth,"locus YGR229C, strain SMI1, stronger effect = lower value",0.802 (active)
same,normalized growth,"locus YGR252W, strain gcn5, stronger effect = lower value",0.762 (active)
same,normalized growth,"locus YHR013C, strain ard1, stronger effect = lower value",1.06 (inactive) and 1.1 (inactive)
same,normalized growth,"locus YHR027C, strain rpn1, stronger effect = lower value",0.95 (inactive) and 0.901 (active)
same,normalized growth,"locus YHR030C, strain SLT2, stronger effect = lower value",0.967 (inactive) and 0.884 (inactive)
same,normalized growth,"locus YHR079C, strain IRE1 (second series), stronger effect = lower value",0.92 (active)
same,normalized growth,"locus YHR079C, strain IRE1, stronger effect = lower value",0.862 (inactive)
same,normalized growth,"locus YHR094C, strain hxt1, stronger effect = lower value",0.964 (inactive)
same,normalized growth,"locus YHR129C, strain ARP1, stronger effect = lower value",0.992 (inactive)
same,normalized growth,"locus YHR142W, strain chs7, stronger effect = lower value",0.889 (inactive) and 0.702 (active)
same,normalized growth,"locus YHR200W, strain rpn10, stronger effect = lower value",0.91 (active)
same,normalized growth,"locus YIL066C, strain RNR3, stronger effect = lower value",0.959 (inactive)
same,normalized growth,"locus YIL073C, strain SPO22, stronger effect = lower value",0.854 (inactive)
same,normalized growth,"locus YIL125W, strain kgd1, stronger effect = lower value",0.955 (inactive)
same,normalized growth,"locus YIR030C, strain dcg1, stronger effect = lower value",0.944 (inactive)
same,normalized growth,"locus YJL092W, strain hpr5, stronger effect = lower value",0.954 (inactive) and 0.91 (active)
same,normalized growth,"locus YJL095W, strain BCK1 (second series), stronger effect = lower value",0.942 (inactive) and 0.879 (active)
same,normalized growth,"locus YJL095W, strain BCK1, stronger effect = lower value",0.825 (inactive) and 0.889 (inactive)
same,normalized growth,"locus YJL115W, strain asf1, stronger effect = lower value",0.954 (inactive) and 0.904 (active)
same,normalized growth,"locus YJL129C, strain trk1, stronger effect = lower value",0.816 (active) and 0.603 (active)
same,normalized growth,"locus YJL134W, strain LCB3, stronger effect = lower value",0.991 (inactive)
same,normalized growth,"locus YJL154C, strain vps35, stronger effect = lower value",0.97 (inactive) and 0.918 (active)
same,normalized growth,"locus YJL164C, strain tpk1, stronger effect = lower value",0.909 (active) and 0.811 (active)
same,normalized growth,"locus YJL166W, strain qcr8, stronger effect = lower value",0.891 (active) and 0.741 (active)
same,normalized growth,"locus YJL168C, strain set2, stronger effect = lower value",0.948 (inactive)
same,normalized growth,"locus YJL187C, strain SWE1 (second series), stronger effect = lower value",0.939 (inactive)
same,normalized growth,"locus YJL187C, strain SWE1, stronger effect = lower value",0.952 (inactive) and 0.902 (active)
same,normalized growth,"locus YJR043C, strain POL32, stronger effect = lower value",0.899 (inactive)
same,normalized growth,"locus YJR066W, strain TOR1, stronger effect = lower value",0.883 (inactive)
